Measured values taken from PubChem BioAssay.
Activity calls are given as the source filed them.

Experiment: optical density shifts of acrAB sulA E. coli – strain DRC41, OD650, 48 h, E. coli filamentation inducer project, primary screen (AID 1152);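 also: E. coli MC1000 strain DRC41 lacking acrAB efflux pump and sulA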
Conditions: higher = more signal, called active from +8 up or from −8 down

z-score, inactive:
CC(c1ccccc1)C(O)C1C=CC2C(=O)N(C)C(=O)C2N1Nc1ccccc1 (stereo not drawn) -1.14
Cc1ccc(N2C(=O)c3ccccc3[C@@H](C(=O)NCCCN(C)C)[C@@H]2c2ccc(CO)cc2)nc1 0.0376
CCCCC(CC)C(O)C1C=CC2C(=O)N(C)C(=O)C2N1Nc1ccccc1 (stereo not drawn) -1.34
C=CCNC(=O)[C@@H]1[C@H]2C(=O)O[C@H](c3ccccc3)[C@H](c3ccccc3)N2[C@H](c2ccc(O)cc2)[C@@]12C(=O)N(C(=O)OCCOC)c1ccc(C#CC3=CCCCC3)cc12 -1.1
NCCCCCCNC(=O)[C@@H]1C[C@@H]2C(=O)N[C@@H](CCCCN)C(=O)N2[C@@H]1c1ccc(O)cc1 0.264
Cc1ccc(C(C)CC(O)C2C=CC3C(=O)N(c4ccccc4)C(=O)C3N2Nc2ccccc2)o1 (stereo not drawn) -1.13
COCCOC(=O)N1C(=O)[C@@]2(c3cc(C#CC4(O)CCCCCC4)ccc31)[C@H](C(=O)N1CCc3cc(OC)c(OC)cc3C1)[C@H]1C(=O)O[C@H](c3ccccc3)[C@H](c3ccccc3)N1[C@@H]2c1ccc(OCCO)cc1 -0.073
COC(=O)[C@@]1(Cc2ccc(OC)cc2)[C@H]2c3cc(C(=O)N(C)C)n(Cc4ccc(OC(F)(F)F)cc4)c3C[C@H]2CN1C(=O)c1ccccc1 -1.81
CCCCCN1CC=CC23O[C@@H]4C=CCCOC(=O)C4[C@H]2C(=O)N(CCCCCCO)[C@@H]3C1=O (stereo partly drawn) 0.457
COCCOC(=O)N1C(=O)[C@@]2(c3cc(C#CC4=CCCCC4)ccc31)[C@H](c1ccccc1OCCO)N1[C@H](c3ccccc3)[C@H](c3ccccc3)OC(=O)[C@H]1[C@@H]2C(=O)N1CCN(c2ncccn2)CC1 0.978
NC(=O)[C@@]1(Cc2ccccc2)COC(c2ccc(OCCCO)cc2)=N1 0.917
N#Cc1ccc(NN2C(C(O)c3ccc(Br)cc3)C=CC3C(=O)N(c4ccccc4)C(=O)C32)cc1 (stereo not drawn) -0.922
CCOC(=O)C[C@H]1[C@H](OC(=O)c2ccccc2-c2ccccc2)[C@@H](NC(=O)c2ccc3ccccc3c2)c2cc(OCCCO)ccc2N1C(=O)c1ccccc1 0.142
O=C1NC(=O)C2C1C=CC(C(O)c1ccco1)N2Nc1ccc(Cl)cc1Cl (stereo not drawn) -2.27
C=CCOC(=O)[C@@]1(Cc2ccccc2)C[C@H]2CO[C@H](c3ccc(OC)cc3)N2C1=O -0.0282
COCCCNC(=O)[C@@H]1c2ccccc2C(=O)N(C(C)C)[C@H]1c1ccc(CO)cc1 -0.476
COC(=O)C1=CC(CCCO)=CC(c2cccs2)N(Cc2cccc(OC(F)(F)F)c2)C=C1C(=O)OC (stereo not drawn) -0.504
[N-]=[N+]=Nc1ccccc1C[C@]1(C(=O)NCC(O)CO)COC(c2ccc(OCCCO)cc2)=N1 (stereo partly drawn) 0.759
COc1cccc(C)c1NC(=O)O[C@H]1[C@H](OC(=O)Nc2ccc3c(c2)OCO3)[C@@H](OC(=O)Nc2ccc3c(c2)OCO3)[C@@H](OC)O[C@@H]1CO 0.132
CCCCCCCCCCC(O)C1C=CC2C(=O)N(c3ccccc3)C(=O)C2N1Nc1ccc(C#N)cc1 (stereo not drawn) -1.08
Cc1ccc(F)cc1S(=O)(=O)N[C@@H]1CCN(Cc2ccc(Br)cc2)C1 -1.98
C=CC[C@]1(C(=O)N2CCCCC2)N=C(c2ccc(OCCCO)cc2)O[C@H]1c1ccccc1CN=[N+]=[N-] 0.678
COCC(=C=CC[C@H](O)c1ccc(CO)o1)CCO -0.434
O=C(c1ccccc1)N1C(=O)[C@]2(Cc3ccccc31)N=C(c1ccc(OCCCO)cc1)O[C@@H]2c1ccccc1 -0.857
C[N+](C)(C)CCCCCCNC(=O)[C@@H]1C[C@@H]2C(=O)N3CCC[C@H]3C(=O)N2[C@@H]1c1ccc(O)cc1 0.524
C=CCC(OC(C)=O)[C@@H]1[C@@H](N(Cc2ccc(-c3ccccc3)cc2)C(=O)c2ccc(-c3ccccc3)cc2)c2cc(OCCCO)ccc2N1C(=O)c1ccc2ccccc2c1 (stereo partly drawn) -0.75
CCOC(=O)C1=C[C@@H](C(C)(C)C)N(S(=O)(=O)c2ccc(C)cc2)[C@H]1c1cccc2ccccc12 -1.11
O=C1CS(=O)(=O)C(c2cccc([N+](=O)[O-])c2)N1c1ccccc1 (stereo not drawn) 2.48
